Assay outcomes (PubChem)
Shown are actives, neighbours in structure and some others; about 2.4% of the full set was active somewhere.
POLI inh – inhibitors of human DNA polymerase iota. 390,000 compounds, 1% hits. Potency, µM (top dose mostly 115 µM), without a hit: at the top dose activity, negative = inhibition, most hits filed as inhibitors. Pol iota fluorescent replication assay, 10 min. Q9UNA4. AID 588590; further: potency means the concentration at half of the fitted maximal effect
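Pol iota at 10 nM preincubated 15 min with compounds at room temperature; reaction started with fluorescent substrate, 50 nM final. Fluorescence read kinetically at 0 and 10 min; buffer-only wells as negative control.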
WRN inhibitor – inhibitors of human WRN helicase | WRN helicase unwinding, fluorescent forked duplex, kinetic | 360,000 compounds, 0.46% hits | AID 651768 | Potency, µM (titrated, usually from 114 µM), for inactives: at the top dose activity change, negative = inhibition, most hits filed as inhibitors; further: potency means the concentration at half of the fitted maximal effect; on the % scale 0 is the no-effect control and ±100 the full control effect; nearly all actives have a fitted effect of over 55% in size
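WRN at 20 nM final was preincubated with compound for 15 min at room temperature; reaction started with 100 nM forked duplex oligonucleotide carrying fluorophore and quencher plus 2 mM ATP (final). Unwinding followed kinetically by red fluorescence (ex 525/em 598 nm).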
Pol eta inh-1 – blocks human DNA polymerase eta activity | 390,000 compounds, 1.2% hits | recombinant Pol eta, fluorescent DNA replication assay | Potency, µM (doses to about 114 µM), inactives show at the highest dose activity change, negative = inhibition, actives largely listed as inhibitors; further: potency means the concentration at half of the fitted maximal effect; on the % scale 0 is the no-effect control and ±100 the full control effect
Target sequence (Q9Y253 whole entry, looked up): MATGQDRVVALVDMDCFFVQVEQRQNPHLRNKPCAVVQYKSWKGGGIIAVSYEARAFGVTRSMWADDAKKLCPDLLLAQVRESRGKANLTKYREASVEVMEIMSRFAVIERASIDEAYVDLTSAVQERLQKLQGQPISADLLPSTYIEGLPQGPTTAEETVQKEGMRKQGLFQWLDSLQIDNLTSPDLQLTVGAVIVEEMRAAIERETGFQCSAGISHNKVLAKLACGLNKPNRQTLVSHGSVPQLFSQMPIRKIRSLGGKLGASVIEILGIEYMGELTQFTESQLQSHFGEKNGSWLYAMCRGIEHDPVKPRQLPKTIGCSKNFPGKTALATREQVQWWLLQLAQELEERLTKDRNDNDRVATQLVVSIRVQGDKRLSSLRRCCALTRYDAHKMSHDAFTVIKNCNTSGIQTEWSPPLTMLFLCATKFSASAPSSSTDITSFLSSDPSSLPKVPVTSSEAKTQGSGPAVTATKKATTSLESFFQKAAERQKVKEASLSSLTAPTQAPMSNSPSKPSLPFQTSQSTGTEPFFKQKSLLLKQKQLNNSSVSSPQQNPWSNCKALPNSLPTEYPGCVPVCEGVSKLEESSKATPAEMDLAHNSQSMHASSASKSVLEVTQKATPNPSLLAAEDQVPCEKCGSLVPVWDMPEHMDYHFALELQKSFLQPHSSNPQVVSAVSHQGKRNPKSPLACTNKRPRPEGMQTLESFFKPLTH
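Pol eta at 10 nM preincubated with compounds 15 min at room temperature; reaction started with fluorescent substrate (50 nM final) and read kinetically at 0 and 10 min.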
FEN1 inh – inhibitors of human flap endonuclease 1. 390,000 compounds, 0.35% hits. P39748. Potency, µM (highest dose often 114 µM), for inactives: at the top dose activity change, negative = inhibition, hits mostly inhibitors. AID 588795. Recombinant FEN1 flap cleavage, fluorescence, 15 min; further: potency means the concentration at half of the fitted maximal effect; on the % scale 0 is the no-effect control and ±100 the full control effect; nearly all actives have a fitted effect of over 65% in size
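Reaction started by adding substrate (50 nM final) to 10 nM enzyme after 15 min room-temperature compound preincubation. Reads at 0 and 15 min, with data normalized and fitted to a four-parameter Hill equation.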
Pol kappa inh-1 – inhibitors of human DNA polymerase kappa; Q9UBT6; purified Pol kappa, fluorescent DNA synthesis assay, 10 min; Potency, µM (highest dose often 107 µM), for the others: top-dose activity, negative = inhibition, actives largely listed as inhibitors; 400,000 compounds, 0.53% hits; further: potency means the concentration at half of the fitted maximal effect; on the % scale 0 is the no-effect control and ±100 the full control effect
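Pol kappa 10 nM + cpd, 15 min RT; start w/ substrate 50 nM final; fluorescence kinetic read, 0 and 10 min. Neg ctrl: buffer, no enzyme.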
Pol beta inh – inhibitors of human DNA polymerase beta; 340,000 compounds, 1.3% hits; Pol beta primer extension/strand displacement, fluorescence kinetic; P06746; Potency, µM (titrated, usually from 114 µM), without a hit: at the top dose activity change, negative = inhibition, hits mostly inhibitors; further: potency means the concentration at half of the fitted maximal effect; on the % scale 0 is the no-effect control and ±100 the full control effect
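Enzyme-only controls used 10 nM Pol beta; buffer lacking enzyme served as negative control. Compound preincubated 15 min, then 50 nM substrate added; 0 and 10 min reads at room temperature.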
TbPGK inh – validation of Trypanosoma brucei phosphoglycerate kinase inhibitors; Potency, µM (top dose mostly 57.5 µM), for inactives: at the top dose activity change, negative = inhibition, usual class: inhibitors; 500 compounds, 79% hits; TbPGK coupled GAPDH assay, Kinase-Glo luminescence; shares compounds with Pol kappa inh-1; further: potency means the concentration at half of the fitted maximal effect; on the % scale 0 is the no-effect control and ±100 the full control effect; nearly all actives have a fitted effect of over 65% in size
POLI cherry-pick – Human Pol iota inhibitor confirmatory assay. Pol iota primer extension, TAMRA/BHQ fluorescence. Potency, µM, hits mostly inhibitors. shares compounds with Pol kappa inh-1. AID 720496. 1,500 compounds, 77% hits; further: potency means the concentration at half of the fitted maximal effect
GALK confirm – galactokinase (human) inhibition, confirmation; Potency, µM (highest dose often 115 µM), without a hit: at the highest dose activity, negative = inhibition, hits mostly inhibitors; shares compounds with Pol eta inh-1; purified GALK, Kinase-Glo ATP depletion luminescence; 150 compounds, 70% hits; AID 2015
GALK redox cs – generates H2O2 by redox cycling, flagging GALK artifacts; shares compounds with Pol eta inh-1; Phenol red-HRP H2O2 redox cycling, absorbance 600 nm; Potency, µM (highest dose often 115 µM), for inactives: at the highest dose activity change, negative = H2O2 signal, actives largely listed as inhibitors; 150 compounds, 40% hits
HEK293 tox – HEK-293 cytotoxicity, GALK inhibitor secondary | shares compounds with Pol eta inh-1 | 170 compounds, 10% hits | HEK-293 viability, ATP luminescence (CellTiter-Glo), 24/48 h | Potency, µM (highest dose often 46.1 µM), for the others: top-dose activity change, negative = cytotoxicity, most hits filed as inhibitors; further: potency means the concentration at half of the fitted maximal effect; on the % scale 0 is the no-effect control and ±100 the full control effect
Pol kappa inh-2 – Pol kappa (human) inhibition, cherry-pick confirmation. shares compounds with Pol eta inh-1. purified Pol-kappa, fluorescent strand-displacement substrate. Potency, µM, hits mostly inhibitors. 920 compounds, 76% hits; further: potency means the concentration at half of the fitted maximal effect
Pol eta inh-2 – confirmation of human DNA polymerase eta inhibitors | Potency, µM, most hits filed as inhibitors | Pol eta primer extension, TAMRA/BHQ fluorescence, 10 min | AID 720502 | 2,600 compounds, 64% hits | shares compounds with Pol eta inh-1; further: potency means the concentration at half of the fitted maximal effect
Starred values were filed as active, the others as inactive; ? = inconclusive; nt = no result shown; [ ] = dose if it differs, or a comment. The call rests on the fitted dose curve; in most records, active means well fitted curve in the direction sought with a large enough effect; inconclusive means small, poorly fitted or top-dose-only effect, or another doubt; inactive means no such curve, though single readings can be large; an effect the other way counts as inactive or inconclusive.

SMILES | POLI inh | WRN inhibitor | Pol eta inh-1 | FEN1 inh | Pol kappa inh-1 | Pol beta inh | POLI cherry-pick | Pol eta inh-2 | others
CCCCCC1C(=O)CCC1CC(=O)O (stereo not drawn) | nt | nt | nt | nt | -3%[60.1 µM] | nt | nt | nt
O=c1c(CO)cc(CO)cc(CO)c1O | ? | -1% | 0% | 10% | -2% | 2% | nt | nt
CCc1ccc(S(=O)(=O)/N=C2\C=C(Nc3cccc(C(=O)O)c3)C(=O)c3ccccc32)cc1 | 1.1µM* | ? | 22µM* | -25% | -24% | ? | 75* | 60*
COc1ccc(-c2nn[nH]n2)cc1OC | 8% | -22% | -6% | 0% | -5% | 0% | nt | nt
COc1ccc(OC)c(NC(=O)Cn2c(=O)n(-c3ccc(Cl)cc3)c(=O)c3c(C)c(C)sc32)c1 | 2% | nt | -10% | 18% | -3% | 7% | nt | nt
COc1ccc2c(C)nc(Nc3nc(C)c(C)c(=O)[nH]3)nc2c1 | 8% | 2%[57.1 µM] | ? | 45µM* | 11% | 200% | 53* | 76*
CCCCSCc1ccc(C(=O)O)o1 | -11% | -8% | -7% | 6% | 0% | 6% | nt | nt
O=C(CCc1ccco1)CCc1ccco1 | 25µM* | -13%[11.6 µM] | ? | -16% | ? | nt | ? | 76* | Pol kappa inh-2=34*
COC(=O)c1ccc(-c2ccc(C(c3c(C)[nH][nH]c3=O)c3c(C)[nH][nH]c3=O)o2)cc1 | 3.5µM* | ? | 25µM* | -12% | ? | 20µM* | ? | 76*
Cn1nc(-c2cccnc2)nc2c(=O)n(C)c(=O)nc1-2 | -85% | nt | nt | -10% | -7% | nt | 1.7* | 2.4*
COC(=O)c1cc(C)nc2c1C(=O)C(=O)C=C2N1CCOCC1 | 1.3µM* | ? | 4.5µM* | -23% | -10% | -8% | 6* | 5.4* | TbPGK inh=4.6µM*;GALK confirm=5.3µM*;GALK redox cs=2.7µM*;HEK293 tox=8.9µM*
CC1=C(C(=O)Nc2ccccc2C)C(c2sccc2C)n2ncnc2N1 (stereo not drawn) | -19% | nt | -7% | -9% | -2%[60.1 µM] | 26% | nt | nt
Cc1noc(C)c1C(=O)N1CCC2(CCCN(C(=O)NC(C)C)C2)CC1 | nt | nt | nt | nt | -1%[60.1 µM] | nt | nt | nt
C/C=C/C=C/C(=O)[C@@H]1[C@@H]([C@]2(C)OC(=O)C(C)=C2O)[C@H]2/C(=C(O)/C=C/C=C/C)C(=O)[C@]1(C)C(=O)C2(C)O (stereo partly drawn) | 2.8µM* | ? | 2.5µM* | ? | 8.9µM* | -20% | 12* | 4.3*
CCCN(C(=O)Cn1ncc2c1-c1ccccc1OC2)c1cccc(C)c1 | -1% | nt | -13% | 2% | -3% | -25% | nt | nt
COc1ccc(O)c(/C=N/NC(=O)c2c(C)nnn2-c2nonc2N)c1 | ? | ? | ? | ? | ? | 4.5µM* | 75* | nt | Pol kappa inh-2=?
CCOc1ccc(NC(=O)CN(C)C(=O)c2cc3c(s2)CCC3)cc1OCC | nt | ? | 3.5µM* | nt | nt | nt | 17* | 34* | Pol kappa inh-2=19*
Cc1nc(NS(=O)(=O)c2ccc(Cl)s2)c2c3c(sc2n1)CCCC3 | 0% | -16% | -5% | -8% | -21% | -23% | nt | nt | GALK confirm=?;GALK redox cs=3%;HEK293 tox=3%
COc1cc(NS(=O)(=O)c2ccc(NC(=S)NC(=O)/C=C/c3ccc(OC)c(OC)c3)cc2)ncn1 | ? | 0%[57.1 µM] | 32µM* | 45µM* | -22% | 18% | 38* | nt | TbPGK inh=29µM*;Pol kappa inh-2=27*
CC1=C(C(=O)Nc2cccnc2)C(c2ccc(F)cc2)n2nc(-c3cccc(C)c3)nc2N1 (stereo not drawn) | -1% | nt | -5% | -6% | 0% | 0% | nt | nt
Cc1cccc(C)c1-n1cccc1/C=C1\SC(=S)N(c2cccc(C(=O)O)c2)C1=O | ? | ? | ? | ? | -16% | 40µM* | ? | ? | Pol kappa inh-2=60*
Cc1oc(-c2ccc(C(=O)NCc3ccc(Cl)cc3)cc2)nc1CS(=O)(=O)c1ccccc1 | -6% | nt | 5% | -3% | -5% | ? | nt | nt
COc1ccc(-n2ccc(=O)c(C(=O)Nc3ccc(S(=O)(=O)Nc4nccs4)cc3)n2)cc1 | ? | -24% | -15% | 11% | -13% | ? | nt | nt
CCOC(=O)c1cc2c(=O)n3ccccc3nc2n(Cc2ccco2)c1=NC(=O)c1ccc(C)c(C)c1 | ? | nt | -13% | -20% | -23% | -20% | nt | nt
Cc1cc(OC(C)C(=O)NC(Cc2c[nH]c3ccc(O)cc23)C(=O)O)c2c(C)c(C)c(=O)oc2c1 (stereo not drawn) | ? | -8%[11.6 µM] | ? | -16% | -25% | ? | nt | ?
CCOC(=O)c1[nH]c(C)c(CCC(=O)Nc2ccc(N(CC)CC)cc2C)c1C | -14% | nt | 10% | 1% | -7%[60.1 µM] | 48% | nt | nt
O=C(O)C1C2C=CC(CC2)C1C(=O)O (stereo not drawn) | ? | ? | 11µM* | -4% | ? | 18µM* | nt | ? | TbPGK inh=12µM*;Pol kappa inh-2=30*
Cc1ccc2c(c1)c(=O)c1c3n2CCN(C(=O)CCl)C3CC1 (stereo not drawn) | ? | ? | 6.3µM* | ? | -41% | 16µM* | 60* | 60*
